Screens: PubChem, Broad Institute
An excerpt weighted towards active compounds, which were near 0.46% of everything screened.
PGC1a acetyl inh – modulators of PGC1a acetylation | U2OS PGC1a acetylation, AlphaScreen anti-acetyl-lysine; with virally co-expressed GCN5 acetyltransferase | inhibition, % at 15.6 µM | hit rate 0.17% among 350,000 | AID 651687;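 active = every replicate shows inhibition of at least 40%; inconclusive = mean inhibition at least 40% but some replicate below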;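 note: 0% = neutral control wells and 100% = positive control wells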
PglD inh – PglD (C. jejuni) enzyme inhibition; purified PglD enzyme, DTNB colorimetric CoA detection; inhibition, % at 12.5 µM; hit rate 0.098% among 360,000; in the data active = inhibition above about 16%, passing the limit was not always enough; inconclusive = no clear call, values can overlap the other calls
CaV13 ICDI inh – Disruptors of the CACNA1D IQ motif to Ca2+-dependent inactivation inhibitor domain association, primary screening, Förster resonance energy transfer in intact living …; inhibition, % at 12.3 µM; HEK cells, CFP/YFP FRET ICDI-IQ, plate reader, 10 min; percent FRET-ratio fall versus neutral wells; hit rate 0.098% among 340,000;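 active = mean replicate inhibition of at least 30% and at least 1% of replicates passing that level; inconclusive = only one of the two criteria is met; inactive = neither criterion is met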;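 note: 0% = median of the neutral control wells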
ERAP1 HTS inh – blocks human ERAP1 aminopeptidase activity; Q9NZ08; recombinant ERAP1, Leu-AMC fluorescence, 60 min; inhibition, % at 10.7 µM; hit rate 0.15% among 340,000; AID 652197;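 active = mean replicate inhibition of at least 30%, or all replicates individually reaching that 30% level; inactive = mean below 30% and not every replicate reaching it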;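 note: 0% = neutral control wells and 100% = L-leucinethiol positive control wells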
PDI turbidity – inhibitors of human protein disulfide isomerase. hit rate 0.052% among 350,000. PDI insulin aggregation turbidity, A650, 90 min. AID 588391. P07237. inhibition, % at 10 µM;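 active = mean inhibition across replicates of 30% or more, whatever share of single replicates reach that level; inconclusive = mean inhibition below 30% while every single replicate reaches 30%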
Target sequence (P07237 whole entry, looked up): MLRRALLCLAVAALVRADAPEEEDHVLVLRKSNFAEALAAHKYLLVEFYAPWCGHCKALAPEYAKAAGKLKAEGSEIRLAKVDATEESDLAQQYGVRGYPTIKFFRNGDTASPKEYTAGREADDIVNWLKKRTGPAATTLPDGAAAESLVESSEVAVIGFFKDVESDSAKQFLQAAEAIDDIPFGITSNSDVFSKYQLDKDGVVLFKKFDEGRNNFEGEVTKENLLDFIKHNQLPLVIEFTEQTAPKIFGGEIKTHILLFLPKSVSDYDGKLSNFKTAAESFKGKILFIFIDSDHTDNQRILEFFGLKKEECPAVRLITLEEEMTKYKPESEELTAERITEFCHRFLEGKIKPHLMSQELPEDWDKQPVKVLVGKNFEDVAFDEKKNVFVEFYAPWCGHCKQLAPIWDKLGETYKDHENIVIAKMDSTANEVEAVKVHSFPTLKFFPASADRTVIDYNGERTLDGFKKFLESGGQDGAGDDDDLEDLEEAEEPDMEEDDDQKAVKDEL
ERp5 inh – inhibitors of human ERp5; Q15084; hit rate 0.05% among 350,000; AID 651711; inhibition, % at 9.99 µM; ERp5 insulin aggregation, absorbance 650 nm, 90 min;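 active = mean replicate inhibition above about 25%, with every replicate also reaching it, limit read from the data, passing the limit was not always enough; inconclusive = only one of those two criteria met; inactive = neither criterion met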
Active calls of the source: *; ? = inconclusive; / = no result given.

SMILES | PGC1a acetyl inh | PglD inh | CaV13 ICDI inh | ERAP1 HTS inh | PDI turbidity | ERp5 inh
COc1cc2c(cc1OC)C(C1c3cc4c(cc3CCN1C)OCO4)OC2=O (stereo unspecified) | / | 3.3 | -4.9 | 0.1 | -32.0 | 1.3
CC1=CC2OC3CC4OC(=O)C=CC=CC(=O)OCCC(C)C(O)C(=O)OCC2(CC1)C4(C)C31CO1 (stereo unspecified) | 77.4* | / | -2.6 | -1.7 | -0.2 | 8.5
CC1=CC2OC3CC4OC(=O)C=CC=CC(C(C)O)OCC(O)C5(C)OC5C(=O)OCC2(CC1O)C4(C)C31CO1 (stereo unspecified) | 87.1* | / | -5.8 | 0.0 | 5.8 | 1.9
CC(N)C(=O)NC1C2C(=C(O)CC(O)C2O)C(=O)OC1(C)C(Cl)Cl (stereo unspecified) | 74.0* | / | -5.7 | -0.4 | 0.7 | -0.1
CCN1CC2(COC(=O)c3ccccc3N)CCC(OC)C34C5CC6C(OC)CC(O)(C5C6OC)C(O)(C(OC)C23)C14 (stereo unspecified) | 0.2 | 0.3 | / | / | ? | /
COc1ccc(CC2C(=O)NC(C)C(=O)N(C)C3C(=O)N(C)C(Cc4ccc(O)c(c4)Oc4ccc(cc4)C3O)C(=O)NC(C)C(=O)NC(C)C(=O)N2C)cc1 (stereo unspecified) | 76.1* | / | -5.9 | -1.3 | -50.2 | 2.9
COC(=O)[C@H]1[C@H](CO)[C@H]2Cn3c(ccc(-c4ccccc4)c3=O)[C@@H]1N2CCc1ccccc1 | / | -2.0 | / | 0.9 | / | 0.3
Cc1ccc(CS(=O)(=O)CCC(=O)N2CCC3(CC2)OCCO3)cc1 | 44.2* | 5.9 | / | 1.4 | 6.2 | 3.3
COC(=O)[C@H]1[C@H](CO)[C@H]2Cn3c(ccc(-c4cccc(OC)c4)c3=O)[C@@H]1N2C(=O)c1cnccn1 | 1.8 | -2.6 | / | 4.0 | / | 2.0
O=C(O)CC1OCC=C2CN3CCC45C6=CC(=O)C(=O)C([N+](=O)[O-])=C6NC4C1C2CC35 (stereo unspecified) | 1.6 | 11.2 | / | / | 75.0* | /
COC(=O)[C@H]1[C@H](CO)[C@H]2Cn3c(ccc(-c4ccccc4)c3=O)[C@@H]1N2C(=O)c1ccccc1F | / | 2.4 | / | 2.4 | / | -6.8
C=C(CC1CC(O)[C@]2(C)OC3CC4OC5C[C@]6(C)O[C@]7(C)CCC8OC9C[C@]%10(C)OC%11C(C)=CC(=O)OC%11CC%10OC9C[C@@H](C)C8OC7CC6O[C@]5(C)C/C=C\C4OC3CC2O1)C(=O)O (stereo partly specified) | 3.7 | -3.9 | -9.4 | 51.4* | -4.0 | -3.6
Cc1nc2c(=O)n(C)c(=O)nc-2n(C)n1 | 77.5* | / | 0.5 | / | 189.0* | /
O=C(Cc1ccccn1)N1CCCCN2[C@@H](CO)[C@H](c3ccc(-c4ccccc4)cc3)[C@@H]2C1 | -11.3 | 2.4 | / | -1.4 | / | -1.4
COC(=O)[C@@H]1[C@@H](CO)[C@@H]2Cn3c(ccc(C4=CCCC4)c3=O)[C@H]1N2CC1CCCCC1 | / | -1.0 | / | -3.5 | / | 1.5
CN1CCN(CCOC2c3ccccc3CSc3ccc(Cl)cc32)CC1 (stereo unspecified) | -10.2 | 2.7 | -2.3 | / | 31.9* | /
CC1CCC/C=C/C2CC(O)CC2C(O)/C=C/C(=O)O1 (stereo unspecified) | 72.6* | 3.2 | -4.3 | / | 2.0 | /
C[C@H](CO)N1C[C@H](C)[C@H](CN(C)C(=O)Oc2ccccc2)OCc2ccccc2-c2c(n(C)c3ccccc23)C1=O | 3.8 | / | / | -1.3 | / | 1.8
CCN(CCCl)c1cc(CN(C)C)cc(NC(=O)c2ccc(C(=O)Nc3cc(CN(C)C)cc(N(CC)CCCl)c3)cc2)c1 | -3.9 | / | -2.4 | 48.9* | 10.5 | 1.0
CNC(=O)OCCc1nccn1C | 3.7 | -0.7 | -4.4 | / | 1.3 | /
CCN1[C@@H]2c3ccc(-c4cccc(C(=O)N(C)C)c4)c(=O)n3C[C@H]1[C@H](CO)[C@H]2C(=O)OC | / | -2.4 | / | -1.0 | / | -11.2
CC=CC(C)=CC(C)C(=O)CC(O)CC1CC(=O)NC(=O)C1 (stereo unspecified) | / | / | -5.3 | 1.7 | 2.4 | 0.6
Cc1ccc(C[n+]2c(-c3ccc(C)cc3)cc(-c3ccc(C)cc3)cc2-c2ccc(C)cc2)cc1 | 67.2* | 2.8 | / | / | 9.7 | /
C[C@H]1[C@@H](OS(=O)(=O)O)C[C@@H]2C[C@H]([C@@H](O)c3cc(=O)[nH]c(=O)[nH]3)NC3=NC[C@H]1N32 | 93.5* | 3.6 | / | / | / | /
CCC1CN2CCc3cc(OC)c(OC)cc3C2CC1CC1NCCc2c1[nH]c1ccc(O)cc21 (stereo unspecified) | 70.5* | / | -7.0 | 2.6 | -1.1 | 13.7
SMILES | PGC1a acetyl inh | PglD inh | CaV13 ICDI inh | ERAP1 HTS inh | PDI turbidity | ERp5 inh
CC12CCC(O)CC1CCC1C2CCC2(C)C(C3=CC(=O)OC3)CCC12O (stereo unspecified) | 79.9* | / | -6.1 | 1.4 | 0.3 | -12.4
CCN(CC)C(=O)c1ccc(NC(=O)c2cccc(C(F)(F)F)c2)cc1 | / | -5.0 | -0.9 | 2.7 | -0.9 | 1.9
O=C(O)[C@H]1[C@H](CO)[C@H]2Cn3c(ccc(-c4ccncc4)c3=O)[C@@H]1N2C(=O)C1CCC1 | / | -3.4 | / | 13.7 | / | -6.1
Cc1cccc(S(=O)(=O)N2[C@@H]3Cn4c(ccc(-c5ccncc5)c4=O)[C@H]2[C@@H](C(=O)O)[C@@H]3CO)c1 | / | -1.0 | / | 12.5 | / | -9.8
CC1=CC(=O)OC2CC3OC4C[C@@H](C)C5OC6CC7O[C@]8(C)C/C=C\C9OC%10CC%11OC(CC(C)C%12OCCO%12)CC(O)[C@]%11(C)OC%10CC9OC8C[C@]7(C)O[C@]6(C)CCC5OC4C[C@]3(C)OC12 (stereo partly specified) | -4.4 | -2.2 | / | / | -6.0 | /
COC(=O)[C@@H]1[C@@H](CO)[C@@H]2Cn3c(ccc(-c4ccccc4F)c3=O)[C@H]1N2C(=O)C1CCC1 | / | -2.7 | / | -1.9 | / | -2.4
N#Cc1cccc(-c2ccc([C@H]3[C@H]4CN(C(=O)Cc5cccnc5)CCCCN4[C@H]3CO)cc2)c1 | 6.3 | 4.7 | / | -0.3 | / | 1.6
CNC(=O)OCc1n(C)cc[n+]1C | / | / | -3.3 | 83.7* | -3.6 | 7.1
CC1CCOC(=O)C=CC=CC(=O)OC2CC3OC4C5OC5(C)C(O)CC4(COC(=O)C1O)C2(C)C31CO1 (stereo unspecified) | 76.8* | / | -2.1 | -2.0 | 2.4 | -4.7
O=c1ccc2cc(OC3O[C@H](CO)[C@@H](O)[C@H](O)[C@H]3O)c(O)cc2o1 (stereo partly specified) | / | 6.0 | 1.7 | 78.5* | 1.0 | 3.3
COc1ccc(/C=C2\C(=O)NC(=S)N(C)C2=O)cc1C | 11.0 | / | -6.7 | 34.3* | 3.2 | 3.3
COC1/C=C/C=C(\C)Cc2cc(O)c(Cl)c(c2)N(C)C(=O)CC(OC(=O)C(C)C)C2(C)OC2C(C)C2CC1(O)NC(=O)O2 (stereo unspecified) | / | / | -8.8 | 0.5 | 63.3* | 6.0
Cc1ccc(CS(=O)(=O)Cc2ccc(C(=O)N3CCC4(CC3)OCCO4)o2)cc1 | 4.8 | -7.1 | -7.9 | -1.0 | 9.4 | 3.1
